Source: PubChem BioAssay
An excerpt weighted towards active compounds, which were near 1.5% of everything screened.
Cardiac RTF inh: cardiac RTF calcium desensitization | P19429+P45379 | IANBD-labeled cardiac RTF, Ca2+ fluorescence | inhibition, % at 7.15 µM | 0.12% of 340,000 active | AID 493244;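 active means inhibition above the mean inhibition of all tested compounds plus 3 SD, cut at about 17% in these data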;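 further: assay run at fixed EC70 calcium of 1.6 mM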
IDE inh: inhibitors of human insulin-degrading enzyme in cells. P14735. HEK cells, FAbetaB cleavage, fluorescence polarization. inhibition, % at 5.59 µM. 0.41% of 320,000 active. AID 434962;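 active means percent inhibition above the average of all tested compounds plus 3 SD, set per screening campaign, cut at about 16% in these data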;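 further: IDE supplied by intact live HEK cells; FP after avidin binding of uncleaved biotin substrate so inhibition keeps polarization high; 0% = DMSO wells and 100% = 60 µM reference IDE inhibitor Ii1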
CRFBP-R2 block: antagonists of CRF-binding protein/CRF-R2 receptor complex; HEK293 CRF-R2/CRF-BP, CRF-induced calcium fluorescence; inhibition, % at 11.8 µM; 0.59% of 350,000 active;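 active means inhibition of the ligand-induced calcium signal above about 50% at the single tested concentration, limit read from the data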
cardiac RTF act: increases calcium sensitivity of human cardiac regulated thin filaments; IANBD-labeled TnC RTF fluorescence at EC20 calcium; 0% EC20 calcium, 100% full calcium; 0.24% of 340,000 active; activation, % at 7.2 µM; P19429+P45379;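 active means activation above the mean over all tested compounds plus 3 SD, cut at about 30% in these data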;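 further: rise in fluorescence read as greater calcium sensitivity of cardiac thin filaments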
CRFBP-R2 agonist: agonists of human CRF-binding protein/CRF-R2 receptor complex | HEK293 CRF-R2/CRF-BP, calcium dye fluorescence (FLIPR); percent of saturating CRF peptide response | activation, % at 13.2 µM | 0.46% of 350,000 active;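 active means activation of at least 50%, plus an integration ratio under a set limit after plate pattern correction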;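 further: plate controls were neutral control wells without compound for no effect and CRF at EC100 for full effect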
IDE act: boosts human insulin-degrading enzyme activity in HEK cells. 0.073% of 340,000 active. FAbeta-B cleavage, fluorescence polarization; 0% vehicle, 100% cell-free pure enzyme wells. AID 493087. activation, % at 5.96 µM;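 active means activation above the mean of all tested compounds plus 3 SD, set per screening campaign, cut at about 17% in these data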
IDE inh confirm: confirmation of human insulin-degrading enzyme inhibitors in cells. shares compounds with IDE inh. HEK cells, FAbetaB cleavage, fluorescence polarization. inhibition, % at 5.59 µM. 51% of 1,200 active. AID 435028;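 active means mean inhibition across triplicate wells above the cutoff set by the earlier primary insulin-degrading enzyme screen, cut at about 16% in these data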;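 further: 0% = DMSO wells and 100% = 60 µM reference IDE inhibitor Ii1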
HEK cytotox: kills HEK cells in IDE inhibitor counter-screen. inhibition, % at 5.59 µM. 28% of 1,200 active. AID 449730. shares compounds with IDE inh. HEK293 cytotoxicity, ATP luminescence; in the data active means inhibition above about 22%;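 further: 0% = vehicle wells and 100% = reference cytotoxic drug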
IDE FP artifact: fluorescent artifact in IDE inhibitor FP assay | shares compounds with IDE inh | FP counterscreen for fluorescent artifacts, IDE probe project | IC50, µM | 30 tested, under 10 active; call rule not given here
* marks the source's active call; other numbers are inactive results; nt = not tested or not shown.

SMILES	Cardiac RTF inh	IDE inh	CRFBP-R2 block	cardiac RTF act	CRFBP-R2 agonist	IDE act	IDE inh confirm	HEK cytotox	others
O=C(Nc1ccccc1SCC1CSc2nc3ccccc3c(=O)n21)c1ccccc1 (centres undefined)	-4.6	18.2*	66.6*	-2.4	-3.1	-36.8	9.9	19.7
NC(=O)C1CCN(C(=O)/C=C/c2ccccc2[N+](=O)[O-])CC1	-1.6	-4.2	3.9	1.6	-0.5	1.9	nt	nt
CCN(C(=O)c1ccc(S(=O)(=O)N2CCCC2)cc1)C1CCS(=O)(=O)C1 (centres undefined)	-0.9	3.9	5.1	-1.4	-1.2	4.7	nt	nt
c1ccc(C(c2ccccn2)c2ccccn2)cc1	-3.2	17.2*	28.5	-6.0	-0.8	-7.2	3.4	9.1
CCOC(=O)C1=C(COC(=O)c2ccc(C)c(S(=O)(=O)N3CCOCC3)c2)NC(=O)NC1C (centres undefined)	-6.7	nt	-4.4	0.2	-0.7	4.3	nt	nt
CN(C)c1ccc(/C=C2\SC(=O)N(CCc3nnc(N)s3)C2=O)cc1	-36.0	30.2*	-40.0	23.2	33.0	-18.8	22.3*	14.3
COc1ccccc1N1C(=O)c2cccc3c(N(C)CCO)ccc(c23)C1=O	-63.2	44.5*	-104.4	51.6*	110.5*	-33.1	46.6*	10.1
COc1ccc(S(=O)(=O)N2CCN(CCc3ccccc3)CC2)cc1	-1.1	-0.4	3.4	-0.9	1.5	-3.7	nt	nt
COC(=O)CC1SC(=O)NC1=Nc1ccc(O)cc1 (centres undefined)	0.3	3.5	-20.4	-3.6	-2.1	3.7	nt	nt
CCN(CC)c1nc2ccccc2nc1C(C#N)C(=O)NCCCOC (centres undefined)	-1.8	7.5	-5.2	-3.2	-1.0	1.2	nt	nt
O=C(Nc1ccc(N2CCOCC2)c(Cl)c1)c1ccc(Cl)cc1	-7.8	17.5*	-6.5	-2.9	-0.7	-5.0	4.4	21.2
Cc1nn(Cc2c(F)c(F)c(F)c(F)c2F)c(C)c1NC(=O)c1cccc(COc2ccccc2Cl)c1	-9.8	1.4	38.5	-3.3	0.9	-5.2	nt	nt
O=[N+]([O-])c1ccc(N=Cc2sc3ccccc3c2O)cc1	-9.3	16.9*	-55.8	-4.0	23.8	1.3	13.9	10.9
Cc1cc(/C=C(/C#N)c2nc3ccccc3[nH]2)c(C)n1-c1ccccc1C(=O)O	-7.8	11.4	1.3	10.2	7.2	-6.5	nt	nt
N#Cc1ccc(-c2nc3ccc(Br)cc3c(=O)n2O)cc1	0.9	1.3	-5.1	-0.1	0.8	6.6	nt	nt
COc1ccc(S(=O)(=O)N(C)CC(=O)NCCc2ccccc2)cc1OC	-7.7	0.3	0.9	3.9	-1.0	2.2	nt	nt
COc1ccccc1C(=O)Nc1ccccc1SC(=O)c1ccccc1OC	-6.3	42.8*	7.4	-2.6	1.2	-20.9	11.2	29.5*
O=C1Nc2ccccc2/C1=C/c1cnc(-c2ccccc2)[nH]1	-63.5	32.3*	-24.6	36.4*	41.5	-31.6	29.7*	8.9
Cc1c(NC(=O)Nc2cccc(Cl)c2Cl)c(=O)n(-c2ccccc2)n1C	0.4	-5.0	3.2	-2.7	-1.8	4.9	nt	nt
O=C(Nc1cccc(C(F)(F)F)c1)c1csc(-c2ccncc2)n1	1.4	49.7*	-44.9	1.8	0.7	-31.1	28.6*	20.2	IDE FP artifact=>54.7
CCN1C/C(=C/c2ccc(N3CCOCC3)cc2)C(=O)/C(=C/c2ccc(N3CCOCC3)cc2)C1	-22.2	18.0*	-126.2	26.6	114.5*	-24.2	29.0*	93.5*
O=c1c2ccccc2sn1-c1cccc(Cl)c1	nt	nt	21.2	nt	14.9	nt	nt	nt
Cc1nc(-c2cccnc2)sc1C(=O)Nc1cccc(C(F)(F)F)c1	5.3	6.9	7.1	-5.5	-0.6	-3.8	nt	nt	IDE FP artifact=>54.7
CCC(=O)Nc1ccc(NC(=O)c2oc3ccccc3c2C)cc1	0.7	16.6*	98.2*	-8.8	-0.7	-4.5	5.3	15.2
